Where “and” joins values, the source holds several entries; their conditions need not be identical. Equal values may be shown once. Records with an inconclusive call do not appear. Where a structure was tested more than once in an assay, its records may differ in their call. Calls of active or inactive are those of the source. Unless noted, the call rests on the fitted dose curve; in most records, active means well fitted curve in the direction sought with a large enough effect in the repeat runs; inconclusive means weak or mixed curves; inactive means no such curve, though single readings can be large; an effect the other way counts as inactive or inconclusive.
Assays:
[1] = qHTS assay to identify small molecule antagonists of the thyroid receptor (TR) signaling pathway - cell viability counter screen (AID 743064); further: nearly all actives have a fitted effect of over 50% in size; further: potency means the concentration at half of the fitted maximal effect
In short: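 Plate GH3.TRE-Luc cells; incubate 4 h at 37 °C; add compound, then T3 to 1 nM final; incubate 23.5 h; add CellTiter-Fluor; incubate 30 min at 37 °C, 5% CO2; read fluorescence.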

[2] = qHTS assay to identify small molecule antagonists of the estrogen receptor alpha (ER-alpha) signaling pathway - cell viability counter screen (AID 743074; calls by dose curve;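 further: HEK293 cells carrying ER-alpha-UAS-bla reporter stimulated with 17beta-estradiol; nearly all actives have a fitted effect of over 45% in size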; further: potency means the concentration at half of the fitted maximal effect)
[3] = biological target: Estrogen receptor (Homo sapiens) (UniProt P03372); assay: qHTS assay to identify small molecule agonists of the estrogen receptor alpha (ER-alpha) signaling pathway (AID 743075; calls by dose curve;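 further: HEK293 GripTite cells with ER-alpha and UAS-driven beta-lactamase reporter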)
[4] = biological target: Estrogen receptor (Homo sapiens) (UniProt P03372); assay: qHTS assay to identify small molecule agonists of the estrogen receptor alpha (ER-alpha) signaling pathway using the BG1 cell line (AID 743079); further: nearly all actives have a fitted effect of over 20% in size; further: potency means the concentration at half of the fitted maximal effect
[5] = qHTS assay to identify small molecule antagonists of the estrogen receptor alpha (ER-alpha) signaling pathway using the BG1 cell line - cell viability counter screen (AID 743081);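 further: compound given together with 17beta-estradiol as the ER stimulus; series mostly up to about 70 µM; nearly all actives have a fitted effect of over 45% in size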
Aromatase (Homo sapiens) = Aromatase (Homo sapiens) (UniProt P11511); assay: qHTS assay to identify aromatase inhibitors (AID 743083); further: nearly all actives have a fitted effect of over 55% in size; further: potency means the concentration at half of the fitted maximal effect
[6] = qHTS assay to identify aromatase inhibitors - cell viability counter screen (AID 743084);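 further: cells stimulated with testosterone during compound exposure; nearly all actives have a fitted effect of over 55% in size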; further: potency means the concentration at half of the fitted maximal effect
[7] = biological target: Aryl hydrocarbon receptor (Homo sapiens) (UniProt P35869); assay: qHTS assay to identify small molecule that activate the aryl hydrocarbon receptor (AhR) signaling pathway (AID 743085); further: nearly all actives have a fitted effect of over 15% in size; further: potency means the concentration at half of the fitted maximal effect;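 on activation: HG2L7.5c1 human HepG2 liver cells with stably integrated DRE-driven firefly reporter; series mostly up to about 70 µM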
In short: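 Steps: seed HepG2-AhR-luc cells; allow 5 h at 37C; pin-transfer test compound or vehicle; incubate 24 h at 37C; add viability dye (30 min, 37C) and read fluorescence; add luciferase substrate (30 min, RT) and read luminescence.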

[8] = qHTS assay to identify small molecule that activate the aryl hydrocarbon receptor (AhR) signaling pathway - cell viability counter screen (AID 743086); further: nearly all actives have a fitted effect of over 45% in size; further: potency means the concentration at half of the fitted maximal effect
In short: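 Cytotoxicity counter screen: CellTiter-Fluor signal (30 min, 37 C) in 4000 HepG2 cells/well carrying the DRE-luciferase reporter, following 24 h compound exposure at 37 C.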

[9] = biological target: Peroxisome proliferator-activated receptor gamma (Homo sapiens) (UniProt P37231); assay: qHTS assay to identify small molecule agonists of the peroxisome proliferator-activated receptor gamma (PPARg) signaling pathway (AID 743094; active means well fitted activation curve with a large enough effect in the signal ratio in the repeat runs, not every such curve was filed as active; the % refers to the signal ratio)
In short: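 GeneBLAzer PPARg UAS-bla HEK293H cells carrying a stably integrated beta-lactamase reporter were pre-incubated 5 h at 37C, then exposed to compounds in DMSO for 17 h at 37C; LiveBLAzer B/G FRET substrate was added for 1 h at room temperature and fluorescence read.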

[10] = biological target: Peroxisome proliferator-activated receptor gamma (Homo sapiens) (UniProt P37231); assay: qHTS assay to identify small molecule antagonists of the peroxisome proliferator-activated receptor gamma (PPARg) signaling pathway (AID 743191; calls by dose curve; further: nearly all actives have a fitted effect of over 30% in size; further: potency means the concentration at half of the fitted maximal effect)
In short: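 Beta-lactamase reporter under UAS control in HEK293H PPARg-bla cells; compound treatment 17 h at 37C. Read-out: fluorescence intensity after 1 h room-temperature incubation with LiveBLAzer B/G FRET substrate.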

[11] = qHTS assay to identify small molecule antagonists of the peroxisome proliferator-activated receptor gamma (PPARg) signaling pathway - cell viability counter screen (AID 743194); further: nearly all actives have a fitted effect of over 55% in size; further: potency means the concentration at half of the fitted maximal effect
In short: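 Viability was measured as CellTiter-Glo luminescence in GeneBLAzer PPARg UAS-bla HEK293H cells. These cells had been exposed 17 h at 37 C to compounds together with rosiglitazone at 50 nM final, with the beta-lactamase readout taken in the same wells.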

[12] = qHTS assay for small molecule activators of the heat shock response signaling pathway - cell viability counter screen (AID 743209); further: nearly all actives have a fitted effect of over 50% in size
In short: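 CellSensor HSE-bla HeLa cells, plated overnight at 37 C/5% CO2, were exposed to compounds in DMSO for 5 h at 37 C. Viability was then read in the same wells by CellTiter-Glo luminescence after 30 min at room temperature.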

[13] = qHTS assay for small molecule activators of the heat shock response signaling pathway (AID 743210; active means well fitted activation curve with a large enough effect in the signal ratio in the repeat runs, with a control signal flat, not every such curve was filed as active; the % refers to the signal ratio;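 further: HeLa cells with beta-lactamase reporter driven by heat shock elements; series mostly up to about 63 µM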)
In short: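 HeLa HSE-bla cells, overnight plating; cpd in DMSO 5 h, 37 C; LiveBLAzer B/G FRET substrate 2.5 h RT; fluorescence intensity read.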

[14] = qHTS assay to identify small molecule antagonists of the thyroid receptor (TR) signaling pathway (AID 743065); further: series mostly up to about 70 µM; nearly all actives have a fitted effect of over 55% in size
In short: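 Antagonism measured as loss of luciferase signal in GH3 cells stably carrying a TRE-luciferase reporter, co-treated with compound and T3 (1 nM final) for 23.5 h at 37 C. Viability was read in the same well by CellTiter-Fluor.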

[15] = tested on: thyroid hormone receptor (rat, GH3 cells); assay: qHTS assay to identify small molecule agonists of the thyroid receptor (TR) signaling pathway (AID 743066; calls by dose curve)
[16] = qHTS assay for small molecule agonists of the antioxidant response element (ARE) signaling pathway (AID 743202; active means well fitted activation curve with a large enough effect in the signal ratio in the repeat runs, not every such curve was filed as active; the % refers to the signal ratio; further: potency means the concentration at half of the fitted maximal effect)
In short: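 Quantitative high-throughput format in HepG2 cells bearing an integrated ARE-beta-lactamase reporter. Compound exposure lasted 16 h at 37 C, and fluorescence was read 2 h after adding LiveBLAzer B/G substrate at room temperature.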

[17] = qHTS assay for small molecule agonists of the antioxidant response element (ARE) signaling pathway - cell viability counter screen (AID 743203; calls by dose curve; further: nearly all actives have a fitted effect of over 55% in size; further: potency means the concentration at half of the fitted maximal effect)
In short: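 CellSensor ARE-bla HepG2 cells, 2,000 per well, rested 5 hrs at 37C/5% CO2, then exposed to compound in DMSO for 16 hrs; viability read as CellTiter-Glo luminescence after 30 min at room temperature, in the reporter wells.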

[18] = biological target: Estrogen receptor (Homo sapiens) (UniProt P03372); assay: qHTS assay to identify small molecule antagonists of the estrogen receptor alpha (ER-alpha) signaling pathway (AID 743069; active means well fitted curve in the direction sought with a large enough effect in the signal ratio in the repeat runs, not every such curve was filed as active; the % refers to the signal ratio)
In short: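 ER-alpha-UAS-bla GripTite HEK293 line; 2% charcoal-stripped FBS overnight; plated, 4 hr 37C/5% CO2; cpd in DMSO + 17beta-estradiol, 18 hr 37C; LiveBLAzer B/G FRET substrate 2 hr RT; fluorescence intensity.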

[19] = qHTS assay to identify small molecule antagonists of the estrogen receptor alpha (ER-alpha) signaling pathway using the BG1 cell line (AID 743080; calls by dose curve;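 further: BG1 cells stimulated with 17beta-estradiol alongside compound; series mostly up to about 70 µM; nearly all actives have a fitted effect of over 25% in size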)
In short: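 BG1-Luc-4E2 cells (endogenous full-length ER-alpha, 4xERE luciferase) hormone-starved 5 days in charcoal-stripped FBS, plated 4,000/well for 24 h, then compound plus 17beta-estradiol for 21.5 h at 37 C; ONE-Glo luminescence read.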

Measured: Potency

Aromatase (Homo sapiens), sequence (P11511 whole entry, looked up): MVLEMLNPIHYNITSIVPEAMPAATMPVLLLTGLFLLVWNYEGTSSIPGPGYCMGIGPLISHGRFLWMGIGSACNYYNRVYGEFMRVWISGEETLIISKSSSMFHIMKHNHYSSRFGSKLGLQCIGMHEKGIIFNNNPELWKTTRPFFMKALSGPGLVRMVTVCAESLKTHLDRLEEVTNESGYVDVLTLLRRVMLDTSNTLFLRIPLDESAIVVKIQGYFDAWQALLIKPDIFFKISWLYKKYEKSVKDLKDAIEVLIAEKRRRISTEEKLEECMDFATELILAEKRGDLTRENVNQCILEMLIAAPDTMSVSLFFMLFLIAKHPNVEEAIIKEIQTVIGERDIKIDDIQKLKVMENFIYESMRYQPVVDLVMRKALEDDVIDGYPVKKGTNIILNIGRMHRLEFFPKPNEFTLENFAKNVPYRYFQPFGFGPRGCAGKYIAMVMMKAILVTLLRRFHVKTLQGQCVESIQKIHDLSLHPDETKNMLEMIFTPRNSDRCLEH
Peroxisome proliferator-activated receptor gamma (Homo sapiens), sequence (P37231 whole entry, looked up): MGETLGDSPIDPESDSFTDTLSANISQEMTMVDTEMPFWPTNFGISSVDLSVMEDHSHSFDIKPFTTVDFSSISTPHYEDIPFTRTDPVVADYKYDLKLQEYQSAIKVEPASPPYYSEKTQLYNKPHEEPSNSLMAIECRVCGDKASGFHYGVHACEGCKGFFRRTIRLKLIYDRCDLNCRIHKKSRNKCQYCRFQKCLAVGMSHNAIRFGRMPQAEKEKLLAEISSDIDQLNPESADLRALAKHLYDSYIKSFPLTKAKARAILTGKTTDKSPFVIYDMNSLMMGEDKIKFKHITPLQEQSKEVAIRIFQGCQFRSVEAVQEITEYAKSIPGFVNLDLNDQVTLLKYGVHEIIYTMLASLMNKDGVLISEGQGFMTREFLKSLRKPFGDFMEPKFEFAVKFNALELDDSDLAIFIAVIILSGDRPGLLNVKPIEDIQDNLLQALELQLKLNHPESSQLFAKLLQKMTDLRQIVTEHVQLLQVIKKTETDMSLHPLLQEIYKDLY
Estrogen receptor (Homo sapiens), sequence (P03372 whole entry, looked up): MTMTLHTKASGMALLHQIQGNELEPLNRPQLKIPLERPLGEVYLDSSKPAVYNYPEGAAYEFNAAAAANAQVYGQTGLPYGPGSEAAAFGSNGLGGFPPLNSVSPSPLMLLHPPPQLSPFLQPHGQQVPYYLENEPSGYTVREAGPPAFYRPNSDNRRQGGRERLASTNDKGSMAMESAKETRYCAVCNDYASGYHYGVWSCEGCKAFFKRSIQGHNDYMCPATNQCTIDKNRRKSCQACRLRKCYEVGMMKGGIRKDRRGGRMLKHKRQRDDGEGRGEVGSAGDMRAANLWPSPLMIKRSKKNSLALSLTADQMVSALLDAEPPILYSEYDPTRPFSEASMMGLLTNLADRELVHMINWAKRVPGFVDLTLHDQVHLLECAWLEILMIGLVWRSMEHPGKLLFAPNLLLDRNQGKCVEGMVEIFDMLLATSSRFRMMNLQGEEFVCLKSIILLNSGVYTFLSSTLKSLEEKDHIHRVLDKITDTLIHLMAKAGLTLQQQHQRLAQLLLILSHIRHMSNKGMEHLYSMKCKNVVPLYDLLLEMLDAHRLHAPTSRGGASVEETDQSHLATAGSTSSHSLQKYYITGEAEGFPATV
Aryl hydrocarbon receptor (Homo sapiens), sequence (P35869 whole entry, looked up): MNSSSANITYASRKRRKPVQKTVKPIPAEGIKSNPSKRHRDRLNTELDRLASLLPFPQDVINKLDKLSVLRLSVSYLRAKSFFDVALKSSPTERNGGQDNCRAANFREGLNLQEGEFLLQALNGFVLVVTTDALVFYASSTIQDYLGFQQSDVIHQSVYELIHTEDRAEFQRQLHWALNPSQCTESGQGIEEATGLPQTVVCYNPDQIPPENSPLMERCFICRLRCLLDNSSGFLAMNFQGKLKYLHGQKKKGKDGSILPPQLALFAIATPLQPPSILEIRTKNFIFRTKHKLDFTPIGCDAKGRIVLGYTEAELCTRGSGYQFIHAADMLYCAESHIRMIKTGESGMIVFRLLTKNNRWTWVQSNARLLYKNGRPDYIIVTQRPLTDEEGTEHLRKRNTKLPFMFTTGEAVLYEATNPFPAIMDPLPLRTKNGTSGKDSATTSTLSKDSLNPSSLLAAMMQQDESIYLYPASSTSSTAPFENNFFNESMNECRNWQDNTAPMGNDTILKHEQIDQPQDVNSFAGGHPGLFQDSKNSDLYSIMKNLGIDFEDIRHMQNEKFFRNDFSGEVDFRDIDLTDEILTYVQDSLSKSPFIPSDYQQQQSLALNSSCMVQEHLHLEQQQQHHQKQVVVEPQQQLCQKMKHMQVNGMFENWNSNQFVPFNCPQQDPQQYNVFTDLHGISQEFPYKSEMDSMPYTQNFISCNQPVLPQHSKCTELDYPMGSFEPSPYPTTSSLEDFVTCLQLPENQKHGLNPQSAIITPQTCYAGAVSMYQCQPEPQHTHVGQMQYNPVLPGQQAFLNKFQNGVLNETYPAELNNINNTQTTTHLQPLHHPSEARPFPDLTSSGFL

CNCCCC12CCC(c3ccccc31)c1ccccc12
inactive and 49 µM (active): [2]
inactive and 30.6 µM (active): Aromatase (Homo sapiens)
inactive and 54.5 µM (active): [6]
inactive and 61.1 µM (active): [8]
inactive: [3] | [4] | [5] | [7] | [9] | [12] | [13]
active: [1] 11.9 µM and 4.86 µM | [10] 13.3 µM | [11] 54.9 µM

CCC(C)c1ccccc1O (stereo not drawn)
not listed: [2] | [3] | [4] | [18] | [19]
inactive: all other assays above

CCCCc1oc2ccccc2c1C(=O)c1cc(I)c(OCCN(CC)CC)c(I)c1
inactive and 43.6 µM (active): Aromatase (Homo sapiens) | [6]
inactive: [18] | [3] | [4] | [19] | [5] | [8] | [12]
active: [1] 13.3 µM and 26.6 µM and 21.9 µM | [17] 34.6 µM

O=C(/C=C/C=C/c1ccc2c(c1)OCO2)N1CCCCC1
active: [4] 1.37 µM and 3.86 µM | [7] 612 nM and 2.17 µM | [10] 43.7 µM
not listed: [9] | [14] | [16] | [17] | [19]
inactive: all other assays above

CCC(C)(O)CCCC(C)C (stereo not drawn)
not listed: [1] | [8]
inactive: all other assays above

O=[N+]([O-])c1ccc2c(c1)Cc1ccccc1-2
active: [4] 13.7 µM | [16] 61.1 µM
inactive and 61.1 µM (active): [7]
not listed: [1] | [11]
inactive: all other assays above

CCCCC(CC)COCC1CO1 (stereo not drawn)
not listed: [1] | [11] | [17]
inactive: all other assays above

Source: PubChem BioAssay (Tox21)
